One experiment concerns C33A. Briefly: Primary qHTS to identify gynecologic anti-cancer compounds using libraries of approved drugs and bioactive compounds (AID 1345084). Note: nearly all actives have a fitted effect of over 55% in size. Particulars: Gynecologic cancer cell panel viability, ATPlite luminescence, 48 h; series mostly up to 57.5 µM. In a few lines: (§1)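 Cytotoxicity screen measuring ATP content by luciferase luminescence. Each compound is applied at five concentrations for 48 h at 37 C with 5% CO2.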

The subject of a further experiment is Es-2. The description is as above. Particulars: Gynecologic cancer cell panel viability, ATPlite luminescence, 48 h; series mostly up to 57.5 µM. In a few lines:
as §1

For a further experiment, the system named is HeLa. The description is as above. Particulars: Gynecologic cancer cell panel viability, ATPlite luminescence, 48 h; series mostly up to 57.5 µM. In a few lines:
as §1
A general note: Cellular ATP, detected with luciferase, serves as a proxy for viable cell number.

A further experiment has as its system Hek293T. The experiment is described as above. The conditions noted are these: Gynecologic cancer cell panel viability, ATPlite luminescence, 48 h, control line for the selectivity index; series mostly up to 57.5 µM. In a few lines:
as §1

A further experiment relates to JEG-3. The description is as above. The conditions noted are these: Gynecologic cancer cell panel viability, ATPlite luminescence, 48 h; series mostly up to 57.5 µM. In a few lines:
as §1

The next experiment relates to OV90. The description is as above. Particulars: Gynecologic cancer cell panel viability, ATPlite luminescence, 48 h; series mostly up to 57.5 µM. In a few lines:
as §1

The next experiment deals with PA-1. The experiment is described as above. The conditions noted are these: Gynecologic cancer cell panel viability, ATPlite luminescence, 48 h; series mostly up to 57.5 µM. In a few lines: as §1
For a further experiment, the system named is Tov-21-G. The experiment is described as above. Particulars: Gynecologic cancer cell panel viability, ATPlite luminescence, 48 h; series mostly up to 57.5 µM. In a few lines: as §1
A further experiment relates to Tov112D. Described as above. Particulars: Gynecologic cancer cell panel viability, ATPlite luminescence, 48 h; series mostly up to 57.5 µM. In a few lines: as §1
The next experiment relates to CASKI. The experiment is described as above. Particulars: Gynecologic cancer cell panel viability, ATPlite luminescence, 48 h; series mostly up to 57.5 µM. In a few lines:
as §1

The subject of a further experiment is SKOV3. The description is as above. Particulars: Gynecologic cancer cell panel viability, ATPlite luminescence, 48 h; series mostly up to 57.5 µM. In a few lines: as §1
Experiment [1] in a line: qHTS assay to identify inhibitors of the type 1 interferon - major histocompatibility complex class I in skeletal muscle: Counter screen cell viability and HiBit confirmation (AID 1347412). Note: nearly all actives have a fitted effect of over 60% in size. Particulars: iHSKM muscle cells + IFN-b, HiBiT or CellTiter-Glo, 24 h. In a few lines: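 HLA-B*08:01–HiBiT knock-in immortalized human myoblasts (C25cl48) stimulated with 4.0 ng/ml human IFN-beta and dosed with compound in a 12-point 1:3 titration (top final 46 uM). After 24 hrs at 37 C, HiBiT lytic luminescence or CellTiter Glo ATP read out.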
(In general: Quantitative high-throughput screening tests each substance at several concentrations.)

In a further experiment the test system is CAOV3. Briefly: Primary qHTS to identify gynecologic anti-cancer compounds using libraries of approved drugs and bioactive compounds (AID 1345084). Note: nearly all actives have a fitted effect of over 55% in size. Particulars: Gynecologic cancer cell panel viability, ATPlite luminescence, 48 h; series mostly up to 57.5 µM. In a few lines: as §1

Structures are written as SMILES. Results filed as inconclusive are left out. A number with no mark means an inactive call. Calls of active or inactive are those of the source. Calls come from the whole dose curve; as a rule, active = well fitted curve in the direction sought with a large enough effect; inconclusive = small, poorly fitted or top-dose-only effect, or another doubt; inactive = no such curve, though single readings can be large; an effect the other way counts as inactive or inconclusive.
% is set by controls: 0 for no effect and ±100 for the full control effect; potency is the fitted concentration of half-maximal effect.

As to `CCCOc1ccc(CCc2nc3cc(-c4c(C)noc4C)ccc3n2CCN2CCOCC2)cc1`, the Potency entry in the experiment with C33A, in the experiment with Es-2, in the experiment with HeLa, in the experiment with Hek293T, in the experiment with JEG-3 and in the experiment with OV90 was “inactive” throughout. The Potency entry with PA-1, in the experiment on Tov-21-G and in the experiment with Tov112D was “inactive” throughout.

`C=C[C@@]12COC(=O)C(=C)[C@@H]1[C@@H](O)[C@H](C(=C)C(=O)OC)[C@@H](O)C2`: the Potency entry in the experiment on C33A, in the experiment on CASKI, with Hek293T, in the experiment on OV90 and in the experiment with SKOV3 was “inactive” each time.

In the case of `Cc1nc(Nc2cnn(C3CCNCC3)c2)nc2c1N(C)C(=O)c1cc3ccccc3cc1N2C`, the Potency result in the experiment with C33A, with CASKI, in the experiment with Es-2, in the experiment with Hek293T, in the experiment with JEG-3 and in the experiment on OV90 was “inactive” in each case. Moreover, the Potency result in the experiment with PA-1, with Tov-21-G and with Tov112D was “inactive” each time.

For `C=C1C(=O)O[C@@H]2[C@H]1CC[C@H](C)C(CCC(=O)O)C2(C)O` (some centres undefined), the Potency result in the experiment on C33A, with CASKI, with HeLa, in the experiment with SKOV3 and in the experiment with Tov112D was “inactive” each time.

Consider `CCn1nc(C2CCN(C(=O)CCO)CC2)nc1-c1cnc(N)c(-c2nnc(C(C)(C)C)o2)n1`, for which the Potency entry with C33A, with Es-2, in the experiment with HeLa, in the experiment on Hek293T, with JEG-3 and with OV90 was “inactive” throughout. Moreover, the Potency result with Tov112D was “inactive”. Further, the Potency in the experiment with SKOV3 was 1.78 µM (active). Besides, the activity change, negative = inhibition in experiment [1] (HiBiT, at 45.9 µM (top of the series)) is -28.4%.

For `CC(C)S(=O)(=O)Nc1ccc(F)c(C(=O)c2c[nH]c3ncc(-c4cccnc4)cc23)c1F`, the Potency entry in the experiment with C33A, in the experiment with CASKI, in the experiment on Hek293T, in the experiment with JEG-3 and in the experiment with Tov112D was “inactive” each time. Also, the Potency in the experiment on SKOV3 is 25.1 µM (active).

Consider `COc1cc(F)c(F)c(Nc2ccc(I)cc2F)c1NS(=O)(=O)C1(CC(O)CO)CC1` (centres undefined), for which the Potency result with C33A, in the experiment on CASKI, with HeLa, with Hek293T, in the experiment on JEG-3 and in the experiment on PA-1 was “inactive” throughout. Further, in the experiment with Tov112D, the Potency result was “inactive”.

`CC(C)c1ccc(-c2cc(=O)c3ccccc3o2)cc1`: the Potency was 11.2 µM (active) with C33A and 8.91 µM (active) with JEG-3. Further, the Potency result in the experiment with CASKI is “inactive”.

With `O=C(NCCCn1ccnc1)c1cc(-c2ccco2)on1`, the Potency entry in the experiment on C33A, in the experiment with CASKI, in the experiment on HeLa, in the experiment with Hek293T, with JEG-3 and in the experiment with OV90 was “inactive” in each case. Besides, the Potency entry in the experiment with SKOV3 and in the experiment on Tov112D was “inactive” each time.

In the case of `C=C1CC[C@@H]2[C@](C)(CO)[C@H](O)CC[C@@]2(C)[C@@H]1CC(=O)C1=CCOC1=O`, the Potency entry in the experiment with C33A, in the experiment on Hek293T, in the experiment on OV90 and in the experiment with SKOV3 was “inactive” each time.

For the compound `COc1cc(N2CCC(O)CC2)ccc1Nc1nc(Nc2ccccc2S(=O)(=O)C(C)C)c2[nH]cnc2n1`, the Potency entry in the experiment with C33A, in the experiment with Es-2, in the experiment with Hek293T, in the experiment on JEG-3, with OV90 and with PA-1 was “inactive” throughout. In addition, the Potency result with SKOV3 and in the experiment on Tov112D was “inactive” each time.

Turning to `Cc1cc(Nc2nc(-c3ccccc3)nc3ccccc23)n[nH]1`, the Potency entry in the experiment on C33A, with Es-2, with OV90 and with Tov112D was “inactive” each time. Moreover, the Potency in the experiment on PA-1 and in the experiment on Tov-21-G was 10 µM (active) each time.

As for `Cn1ncc(Cl)c1-c1cc(C(=O)NC(CN)Cc2ccc(F)c(F)c2)oc1Cl` (centres undefined), the results for the Potency in the experiment with C33A and in the experiment on Hek293T were 3.16 µM (active) and 0.794 µM (active), respectively. Also, the Potency entry with Es-2, in the experiment with HeLa and with Tov112D was “inactive” in each case.

Consider `COc1ccccc1C(=O)Nc1cccc(NC(=O)c2cccc(C)c2)c1`, for which the Potency entry with CAOV3, in the experiment on CASKI, in the experiment on Es-2, with HeLa, in the experiment on Hek293T and with JEG-3 was “inactive” throughout. Besides, the Potency entry with OV90, in the experiment with PA-1, with SKOV3, in the experiment on Tov-21-G and with Tov112D was “inactive” throughout.

On to `C#Cc1cccc(Nc2nc3cc(C(=O)O)ccc3c3cncnc23)c1`, for which the Potency result in the experiment with C33A, in the experiment on JEG-3, in the experiment on SKOV3 and with Tov112D was “inactive” in each case. Also, the values for the Potency in the experiment with HeLa and in the experiment on PA-1 were 11.2 µM (active) and 3.55 µM (active), respectively.

`Cc1noc(C)c1-c1cc(O)cc(C(O)c2ccccc2)c1` (centres undefined): the Potency result with C33A, in the experiment with Hek293T, in the experiment on JEG-3, with OV90, in the experiment with Tov-21-G and in the experiment with Tov112D was “inactive” in each case. The Potency with SKOV3 was 15.8 µM (active).

Regarding `N#Cc1ccc(O[C@@H]2c3ccccc3C[C@H]2N2CCC[C@@H](N)C2)c(Cl)c1`, the Potency result in the experiment on C33A, in the experiment with HeLa, in the experiment on Hek293T, in the experiment with JEG-3, with OV90 and with PA-1 was “inactive” each time. The Potency entry in the experiment with Tov112D is “inactive”.

`CCNC(=O)C#Cc1ccc2c(C(=Nc3ccc(CN(C)C)cc3)c3ccccc3)c(O)[nH]c2c1`: the Potency entry in the experiment with C33A, in the experiment on Hek293T and in the experiment on JEG-3 was “inactive” each time. In addition, the Potency in the experiment with OV90 is 0.447 µM (active); with SKOV3 it was 1.41 µM (active); in experiment [1] (HiBiT), 17.6 µM (active); in experiment [1] (Viability) it was 9.91 µM (active).

For the compound `O=C(CN1C2=NCCN2c2ccccc21)c1ccc(-c2ccccc2)cc1`, the Potency result in the experiment with C33A, in the experiment on Es-2, in the experiment on HeLa, in the experiment with Hek293T, in the experiment with JEG-3 and in the experiment with PA-1 was “inactive” each time. Moreover, in the experiment with Tov112D, the Potency entry was “inactive”.

On to `Fc1ccc(-c2nc(C3CCNCC3)sc2-c2ccnc(NC3CC3)n2)cc1`, for which the Potency result in the experiment with C33A, with Hek293T, in the experiment with OV90 and with Tov112D was “inactive” in each case.

Regarding `Cc1ccc(OC[C@H](O)[C@H](C)NC(C)C)c2c1CCC2`, the Potency entry in the experiment on CAOV3, in the experiment on CASKI, in the experiment with Es-2, in the experiment on HeLa, with Hek293T and with JEG-3 was “inactive” throughout. The Potency result in the experiment on OV90, in the experiment on PA-1, in the experiment on SKOV3, in the experiment with Tov-21-G and in the experiment with Tov112D was “inactive” in each case.
